Hit rate of the full screen: of about 5,500 compounds, about 2,000 (36%) were called active. Not shown: some 18% with an inconclusive outcome. Rule as the data show it: active = normalized growth mostly below about 0.91 (no sharp cut-off); inconclusive = no clear call, values can overlap the other calls; inactive = mostly above about 0.92. Some of the results follow.
Assay: chemical genetic growth profiling, strain panel (AID 1159580);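 also: tested at 20 µM; growth read once vehicle control cultures reached saturation at 30 °C; 1 = growth at the plate median or of vehicle wells; lower values mean less growth of the strain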
Settings: S. cerevisiae deletion strains, growth OD

Measured: normalized growth

NCCC1CCCC(CCN)N1 (centres undefined)
inactive: locus YAL013W, strain DEP1, hits give low values 1.01 | locus YAL040C, strain CLN3, hits give low values 1.01 | locus YCL061C, strain MRC1 (second series), hits give low values 1.01 | locus YDR363W, strain ESC2, hits give low values 1.01 | locus YER002W, strain NOP16, hits give low values 0.995 | locus YGR078C, strain PAC10, hits give low values 1.02 | locus YGR229C, strain SMI1, hits give low values 1.01 | locus YJR075W, strain HOC1, hits give low values 1.01 | locus YNL153C, strain GIM3, hits give low values 1.01 | locus YNL175C, strain NOP13, hits give low values 1 | locus YNL197C, strain WHI3, hits give low values 1 | locus YNL224C, strain SQS1, hits give low values 1 | locus YOR083W, strain WHI5 (second series), hits give low values 1.01 | locus YPL055C, strain LGE1, hits give low values 1.02 | locus YPL241C, strain CIN2, hits give low values 1.01

COc1ccnc(CS(=O)c2nc3ccc(OC(F)F)cc3[nH]2)c1OC (centres undefined)
inactive: locus YAL021C, strain ccr4, hits give low values 0.993 | locus YAL026C, strain drs2, hits give low values 1.04 | locus YAL030W, strain snc1, hits give low values 1.02 | locus YBL061C, strain skt5, hits give low values 1.04 | locus YBR009C, strain hhf1, hits give low values 0.991 | locus YBR023C, strain chs3, hits give low values 1.04 | locus YBR171W, strain sec66, hits give low values 1.03 | locus YBR231C, strain swc5, hits give low values 1.01 | locus YBR279W, strain paf1, hits give low values 1.04 | locus YCL011C, strain gbp2, hits give low values 1.02 | locus YCL016C, strain dcc1, hits give low values 1.03 | locus YCL069W, strain vba3, hits give low values 1.02 | locus YCR088W, strain abp1, hits give low values 1.03 | locus YDL005C, strain med2, hits give low values 1.02 | locus YDL040C, strain nat1, hits give low values 1.03 | locus YDR001C, strain nth1, hits give low values 1.02 | locus YDR069C, strain doa4, hits give low values 1.02 | locus YDR137W, strain rgp1, hits give low values 1.05 | locus YDR159W, strain sac3, hits give low values 0.94 | locus YDR195W, strain ref2 1.01 | locus YDR297W, strain sur2, hits give low values 1.02 | locus YDR334W, strain swr1, hits give low values 1.03 | locus YDR335W, strain msn5, hits give low values 1.05 | locus YDR392W, strain spt3, hits give low values 0.925 | locus YEL003W, strain gim4, hits give low values 1.02 | locus YEL037C, strain rad23, hits give low values 1.03 | locus YEL061C, strain CIN8 (second series), hits give low values 1.02 | locus YER015W, strain faa2, hits give low values 1.03 | locus YER016W, strain bim1, hits give low values 1.04 | locus YER111C, strain swi4, hits give low values 1.05 | locus YER155C, strain BEM2 (second series), hits give low values 0.917 | locus YFR010W, strain ubp6, hits give low values 1.01 | locus YGL167C, strain pmr1, hits give low values 1.02 | locus YGL173C, strain kem1, hits give low values 0.989 | locus YGL227W, strain vid30, hits give low values 1.03 | locus YGL240W, strain doc1, hits give low values 0.977 | locus YGL253W, strain hxk2, hits give low values 1.05 | locus YHR013C, strain ard1, hits give low values 1.05 | locus YHR027C, strain rpn1, hits give low values 0.989 | locus YHR030C, strain SLT2, hits give low values 0.864 | locus YHR079C, strain IRE1, hits give low values 0.946 | locus YHR142W, strain chs7, hits give low values 1.05 | locus YJL092W, strain hpr5, hits give low values 1.01 | locus YJL095W, strain BCK1 (second series), hits give low values 1.02 | locus YJL095W, strain BCK1, hits give low values 0.89 | locus YJL115W, strain asf1, hits give low values 1.02 | locus YJL129C, strain trk1, hits give low values 1.03 | locus YJL154C, strain vps35, hits give low values 1.02 | locus YJL164C, strain tpk1, hits give low values 1 | locus YJL166W, strain qcr8, hits give low values 0.989 | locus YJL187C, strain SWE1, hits give low values 1.01 | locus YJR066W, strain TOR1, hits give low values 0.922 | locus YKL160W, strain elf1, hits give low values 1.03 | locus YKR026C, strain gcn3, hits give low values 1.04 | locus YKR091W, strain srl3, hits give low values 1.03 | locus YLL001W, strain dnm1, hits give low values 0.98 | locus YLL026W, hits give low values 1.02 | locus YLL041C, strain sdh2, hits give low values 1.01 | locus YLR027C, strain aat2, hits give low values 1.01 | locus YLR113W, strain HOG1, hits give low values 0.926 | locus YLR221C, strain rsa3, hits give low values 0.982 | locus YLR258W, strain gsy2, hits give low values 1.04 | locus YLR262C, strain YPT6 (second series), hits give low values 1.01 | locus YLR320W, strain mms22, hits give low values 0.936 | locus YLR342W, strain FKS1, hits give low values 1.02 | locus YLR357W, strain rsc2, hits give low values 1 | locus YLR370C, strain arc18, hits give low values 1.03 | locus YLR384C, strain iki3, hits give low values 1.01 | locus YML120C, strain ndi1, hits give low values 1 | locus YMR058W, strain fet3, hits give low values 1.04 | locus YMR125W, strain sto1, hits give low values 1.02 | locus YMR129W, hits give low values 1.03 | locus YMR205C, strain PFK2, hits give low values 1.01 | locus YMR231W, strain pep5, hits give low values 1.03 | locus YNL071W, strain lat1, hits give low values 1.02 | locus YNL183C, strain NPR1, hits give low values 0.868 | locus YNL209W, strain ssb2, hits give low values 1.02 | locus YNL248C, strain rpa49, hits give low values 1.06 | locus YNL322C, strain KRE1 (second series), hits give low values 1.05 | locus YNR049C, strain mso1, hits give low values 1.03 | locus YOR001W, strain rrp6, hits give low values 1 | locus YOR070C, strain gyp1, hits give low values 1.02 | locus YOR080W, strain dia2, hits give low values 1.04 | locus YOR083W, strain WHI5, hits give low values 0.995 | locus YOR106W, strain vam3, hits give low values 1.02 | locus YOR231W, strain MKK1, hits give low values 0.953 | locus YOR265W, strain rbl2, hits give low values 1 | locus YOR270C, strain vph1, hits give low values 1.2 | locus YOR290C, strain snf2, hits give low values 1.06 | locus YPL051W, strain arl3, hits give low values 1 | locus YPL078C, strain atp4, hits give low values 1.04 | locus YPL106C, strain sse1, hits give low values 1.03 | locus YPL240C, strain hsp82, hits give low values 1.03 | locus YPL256C, strain CLN2, hits give low values 0.969

Reference: PubChem BioAssay AID1159580 (chemical genetic matrix, 2015)
